# Measured values taken from PubChem BioAssay.
# Activity calls are given as the source filed them. Unless noted, the rule behind the calls is not given here.
# Experiments:
# [1] = test system: Wnt5a (protein binding on small-molecule microarray); assay: Wnt5a binders on small-molecule microarray, primary screen, biophysical, 635/667 nm fluorescence (AID 1142); settings: 635 nm fluorescence, higher = more signal;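 note: fluorescence read at 667 nm with signal to noise per printed feature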
# [2] = cell viability in Huh7 cells, primary screen, cytotoxicity control for HCV replication inhibitor project, CellTiter-Glo luminescence, basal, 48 h (AID 1143); settings: Huh7 HCV replicon, higher = more signal, called active from +8 up or from −8 down;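 note: Huh7 hepatoma cells carrying a hepatitis C replication reporter with no stimulus; test concentration not given here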
# [3] = P. aeruginosa biofilm formation inhibitors, primary screen, PAO1 strain, BacTiter-Glo luminescence, LB-PBS (AID 1144); settings: 12 h, higher = more signal
# [4] = CREB reporter modulators without forskolin, primary screen, cell-based, PC12, CRE-LacZ reporter, unstimulated (AID 1145); settings: no forskolin, luminescence, 4.5 h, higher = more signal, called active from +8 up or from −8 down
# [5] = CREB reporter modulators under forskolin, primary screen, cell-based, PC12, CRE-LacZ reporter, forskolin-stimulated (AID 1146); settings: luminescence, 4.5 h, higher = more signal, called active from +8 up or from −8 down;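 note: PC12 cells with 6xCRE LacZ reporter stimulated by forskolin 10 µM; beta-galactosidase reporter signal reflecting CREB driven transcription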
# [6] = biological target: Streptavidin (Streptomyces avidinii) (UniProt P22629); assay: streptavidin binders on small-molecule microarray, primary screen, artefact control for SMM compound annotation, biophysical, 635/667 nm fluorescence (AID 1147); settings: streptavidin binding, higher = more signal;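 note: signal reflects streptavidin binding to arrayed compounds as a control protein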
# Chain of Streptavidin (Streptomyces avidinii) (P22629 whole entry, looked up): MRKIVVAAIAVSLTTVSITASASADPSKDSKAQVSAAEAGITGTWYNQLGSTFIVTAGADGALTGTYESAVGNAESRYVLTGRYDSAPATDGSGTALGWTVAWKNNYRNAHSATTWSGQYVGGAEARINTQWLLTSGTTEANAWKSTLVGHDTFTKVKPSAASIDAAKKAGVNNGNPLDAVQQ
# [7] = small-molecule binders of probe aInhba, primary screen, biochemical, small-molecule microarray, 635/667 nm fluorescence (AID 1148); settings: higher = more signal;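 note: score merges 667nm spot fluorescence with signal-to-noise for antibody binding to printed compounds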
# Torsin-1A (Homo sapiens) [8] = biological target: Torsin-1A (Homo sapiens) (UniProt O14656); assay: torsin A binders from cell lysate, primary screen, small-molecule microarray, wild-type, 635/667 nm (AID 1149); settings: COS7 hTOR1A-WT lysate, 635 nm fluorescence, higher = more signal
# Chain of Torsin-1A (Homo sapiens) (O14656 whole entry, looked up): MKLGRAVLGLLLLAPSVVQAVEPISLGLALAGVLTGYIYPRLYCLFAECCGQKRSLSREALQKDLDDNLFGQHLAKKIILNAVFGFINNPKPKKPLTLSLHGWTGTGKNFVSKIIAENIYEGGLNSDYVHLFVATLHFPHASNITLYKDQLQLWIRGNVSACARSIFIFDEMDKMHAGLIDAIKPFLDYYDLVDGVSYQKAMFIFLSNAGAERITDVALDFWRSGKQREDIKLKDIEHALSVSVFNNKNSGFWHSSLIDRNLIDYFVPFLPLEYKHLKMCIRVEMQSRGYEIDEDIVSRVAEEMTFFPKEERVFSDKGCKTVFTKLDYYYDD
# Torsin-1A (Homo sapiens) [9] = biological target: Torsin-1A (Homo sapiens) (UniProt O14656); assay: small-molecule binders of mutant TOR1A in lysate, primary screen, cell lysate, small-molecule microarray, COS7 lysate, 635/667 nm fluorescence (AID 1150); settings: COS7 hTOR1A mutant lysate, 635 nm fluorescence, higher = more signal;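 note: score pools 667 nm emission and signal to noise measuring lysate protein binding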
# [10] = test system: Sonic hedgehog protein (Shh); assay: small-molecule binders of Shh protein, primary screen, biochemical, small-molecule microarray, 635/667 nm fluorescence (AID 1151); settings: small-molecule microarray binding, 635 nm fluorescence; higher = more signal;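 note: Shh protein binding to compounds spotted on small-molecule microarray slides; score combines spot fluorescence intensity with signal-to-noise across triplicate slides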
Compound,composite z-score [1],z-score [2],z-score [3],z-score [4],z-score [5],composite z-score [6],composite z-score [7],composite z-score (Torsin-1A (Homo sapiens) [8]),composite z-score (Torsin-1A (Homo sapiens) [9]),composite z-score [10]
O=C1OCC=C[C@H]2OC34C=CCN(c5ccc(Cl)cc5)C(=O)[C@H]3N(CCCO)C(=O)[C@@H]4[C@@H]12 (stereo not given in full),-0.329,-2.14 (inactive),-0.288 (inactive),1.28 (inactive),0.245 (inactive),-1.47,-0.15,0.626,-2.06,-0.629
CCCCC(=O)N(Cc1ccccc1F)[C@@H]1CC(C(=O)NCCO)=C[C@H](Oc2c(I)cc(CO)cc2OC)[C@H]1O,1.91,-2.1 (inactive),-0.43 (inactive),0.673 (inactive),0.377 (inactive),-0.291,0.0541,1.68,0.769,2.45
CCCC[C@@H]1C[C@H]1[C@@H](NC(=O)c1ccccc1)c1ccccc1,0.209,-0.877 (inactive),0.727 (inactive),0.0041 (inactive),0.79 (inactive),0.0499,0.401,-0.477,-0.0734,-0.412
CC(=O)NCCCC[C@@H]1NC(=O)[C@@H]2C[C@H](C(=O)NCCCCCC[N+](C)(C)C)[C@H](c3cccc(OCCO)c3)N2C1=O,0.505,-0.134 (inactive),-0.445 (inactive),-0.947 (inactive),-0.75 (inactive),-0.206,-0.0425,0.964,1.43,2.04
COc1ccc([Si](C)(C)[C@H]2[C@H](CCO)O[C@@]3(C(=O)N(Cc4cccc(N5C(=O)c6cccc7cccc5c67)c4)c4ccccc43)[C@@H]2C)cc1,0.346,-6.95 (inactive),0.0998 (inactive),-0.011 (inactive),-1.37 (inactive),0.343,-0.176,-0.697,-0.318,0.329
CO[C@H]1O[C@H](CO)[C@@H](OC(=O)Nc2cccc(F)c2)[C@H](OC(=O)Nc2ccccc2-c2ccccc2)[C@@H]1OC(=O)Nc1ccccc1-c1ccccc1,0.21,-5.49 (inactive),-0.579 (inactive),0.306 (inactive),0.0811 (inactive),1.88,0.212,0.838,0.886,0.667
CCCCCN1CC=CC23O[C@@H]4C=CCCOC(=O)C4[C@H]2C(=O)N(CCCO)[C@@H]3C1=O (stereo not given in full),-0.309,-2.45 (inactive),-1.06 (inactive),-0.492 (inactive),-0.285 (inactive),-0.559,-0.128,-0.0271,-1.09,0.4
CC(C)C(=C=CC[C@H](O)c1ccccc1OCCO)CCO,-0.0207,-0.334 (inactive),0.00427 (inactive),2.14 (inactive),1.49 (inactive),-0.366,-0.101,-0.0451,0.408,0.569
COc1ccc([Si](C)(C)[C@@H]2[C@@H](CC(=O)N3Cc4ccccc4C[C@H]3CO)O[C@]3(C(=O)N(Cc4cccc(N5C(=O)COc6ccccc65)c4)c4ccccc43)[C@H]2C)cc1,-0.0857,-4.33 (inactive),-0.219 (inactive),3.56 (inactive),-0.431 (inactive),0.535,-0.18,0.718,0.301,1.57
COc1ccccc1CN1C(=O)c2ccccc2[C@](Cc2ccccc2I)(C(=O)NC2CC2)[C@@H]1c1ccc(CO)cc1,0.811,-4.58 (inactive),-0.0735 (inactive),0.324 (inactive),-0.572 (inactive),0.662,0.0374,0.427,0.71,2.06
C[N+](C)(C)CCCC[C@@H]1NC(=O)[C@H]2C[C@@H](C(=O)O)[C@@H](c3cccc(OCCO)c3)N2C1=O,1.93,0.0605 (inactive),0.308 (inactive),-0.138 (inactive),0.629 (inactive),3.77,0.893,1.95,2.13,1.4
C=C(C(=O)CC[C@H](OC(=O)c1cccnc1)c1ccccc1OCCO)C(C)C,1.14,-1.13 (inactive),-0.467 (inactive),2.22 (inactive),0.716 (inactive),-0.383,-0.168,2.32,1.54,2.27
O=C1O[C@@H](c2ccccc2)[C@@H](c2ccccc2)N2[C@@H](c3ccc(O)cc3)[C@]3(C(=O)Nc4ccc(C#CCCO)cc43)[C@@H](C(=O)N3CCCCCCC3)[C@H]12,0.409,-0.915 (inactive),-0.547 (inactive),-0.114 (inactive),-0.394 (inactive),1.55,1.46,1.37,1,0.887
O=C1C2C=CC(C(O)c3ccc(B(O)O)cc3)N(Nc3ccc([N+](=O)[O-])cc3)C2C(=O)N1c1ccccc1 (stereo not given),0.263,-0.307 (inactive),-0.0903 (inactive),-1.07 (inactive),-2.26 (inactive),0.759,0.0785,0.363,0.286,0.221
O=C(NCCN1CCOCC1)[C@@H]1c2ccccc2C(=O)N(Cc2cc(F)cc(C(F)(F)F)c2)[C@H]1c1ccc(CO)cc1,-0.33,-0.269 (inactive),0.153 (inactive),0.378 (inactive),0.0284 (inactive),-0.78,0.422,0.543,0.165,1.76
COc1ccc(C#Cc2ccc3c(c2)[C@]2(C(=O)N3)[C@H](C(=O)N3CCN(c4ncccn4)CC3)[C@H]3C(=O)O[C@H](c4ccccc4)[C@H](c4ccccc4)N3[C@@H]2c2ccc(O)cc2)cc1,0.205,-0.629 (inactive),-0.747 (inactive),0.775 (inactive),-0.612 (inactive),1.04,0.13,-0.0852,0.231,0.88
CCCCN1CC=CC23O[C@@H]4C=CCCOC(=O)C4[C@H]2C(=O)N(CCCO)[C@@H]3C1=O (stereo not given in full),-0.148,-2.05 (inactive),-1.19 (inactive),-0.484 (inactive),0.46 (inactive),-0.614,-0.176,-0.387,-0.954,-0.278
O[C@@H](Cc1ccccc1)[C@@H](/C=C/c1ccccc1)NCc1ccccc1Br,-1.01,-0.626 (inactive),-0.662 (inactive),2.67 (inactive),-2.09 (inactive),-0.736,-0.205,-2.13,-1.9,-1.08
O=C1[C@H]2C=C(Br)[C@H](C[C@@H]2OCCOCCO)[C@@]12CO2,0.268,0.808 (inactive),0.199 (inactive),-1.23 (inactive),1.6 (inactive),0.138,-0.118,-0.428,-0.385,0.0806
CC(C)(C)OC(=O)CC[C@]1(C(=O)NCC(O)CO)N=C(c2ccc(OCCCO)cc2)O[C@H]1c1ccccc1CN=[N+]=[N-] (stereo not given in full),0.921,0.168 (inactive),-1.35 (inactive),0.0594 (inactive),-0.209 (inactive),1.63,0.496,0.399,2.06,-0.535
CC(C)(C)OC(=O)CC[C@@]1(C(=O)N2CCOCC2)N=C(c2ccc(OCCCO)cc2)O[C@@H]1c1ccccc1N=[N+]=[N-],1.23,-1.61 (inactive),0.321 (inactive),0.0686 (inactive),-0.713 (inactive),1.93,0.27,0.802,1.11,0.535
O=P(NCC1(CC2(c3ccccc3)CO2)CC1)(c1ccccc1)c1ccccc1 (stereo not given),-0.402,-0.814 (inactive),0.318 (inactive),0.197 (inactive),1.13 (inactive),-0.767,-0.0448,-0.87,-0.754,-1.41
CC(C)N1C(=O)c2ccccc2[C@](C)(C(=O)NC2CC2)[C@@H]1c1ccc(CO)cc1,0.204,-0.997 (inactive),-0.723 (inactive),0.118 (inactive),0.957 (inactive),-0.166,-0.2,1.11,0.74,0.889
CCN(CC)c1ccc(N2CC=CC34O[C@@H]5/C=C\CCCOC(=O)C5[C@H]3C(=O)N(CCCO)[C@@H]4C2=O)cc1 (stereo not given in full),-0.674,0.273 (inactive),2.24 (inactive),-0.212 (inactive),-0.473 (inactive),-1.12,-0.157,-1.94,-1.45,-0.18
CCCCCCC#C[Si](O[C@H](c1ccccc1)c1cn([C@H](C)c2ccccc2)nn1)(C(C)C)C(C)C,-0.0509,-0.658 (inactive),0.121 (inactive),-0.127 (inactive),0.15 (inactive),0.247,-0.361,0.381,1.26,0.573
O=c1cccc(-c2cccc3ccccc23)o1,-0.0859,-0.779 (inactive),-0.469 (inactive),0.182 (inactive),0.092 (inactive),0.112,-0.0471,0.272,-0.0514,-0.343
C=C(C)[C@@H]1CC=C(C(O)C2C=CC3C(=O)N(Cc4ccccc4)C(=O)C3N2n2cnnc2)CC1 (stereo not given in full),-0.0115,-4.22 (inactive),-1.38 (inactive),0.22 (inactive),-0.0578 (inactive),0.258,0.0314,0.0146,-0.388,-0.408
Oc1ccc2cc[n+](Cc3cccc(OC(F)(F)F)c3)cc2c1,0.112,0.202 (inactive),-0.452 (inactive),-0.0243 (inactive),-0.668 (inactive),0.1,-0.255,0.0193,-0.527,1.89
C=C[C@H](C)[C@H](OC(=O)Nc1ccc(OC)cc1)c1ccc(O)c2ccccc12,0.107,-3.55 (inactive),-0.156 (inactive),0.236 (inactive),0.544 (inactive),-0.199,-0.128,0.822,0.16,0.9
